Laboratory results as given in PubChem BioAssay AID847 (SRMLSC, 2007).
In all, about 41,000 compounds went through this assay and about 190 (0.46%) were called active. This is one part of a sample in which actives are shown more often than they occur. Values without a mark were called inactive.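 Rule for the calls: active = viability at or below the median of all test compounds minus 3 SD, in both replicates if run twice (cut at about 45% in these data); inconclusive = duplicate replicates that disagree with each other; inactive = viability above that cutoff in every replicate.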

Assay: viability loss of SK-BR-3 cells – cell-based, human, 24 h, primary screen (AID 847);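 note: 100% = median untreated cell wells and 0% = median positive control drug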
Details: SK-BR-3 viability, CellTiter-Glo ATP luminescence, at 10 µM, active compounds read low

SMILES	viability [%]
O=C(OC(C(=O)NC1CCCC1)c1ccc(F)cc1)c1ccno1 (stereo not drawn)	107
O=C(NCC1CCCO1)C(C(=O)c1ccccc1)n1cc(Cl)ccc1=O (stereo not drawn)	87.7
O=C1CCCc2c1[nH]c1ccc(Br)cc21	94.5
CC(C)C(NC(=O)c1cccc(S(=O)(=O)N2CCOCC2)c1)C(=O)NCCc1ccccn1 (stereo not drawn)	84.8
O=C(Nc1ccon1)c1sc2ccccc2c1Cl	122
Cc1ccn2cc(C(=O)NC3CCN(Cc4ccccc4)CC3)nc2c1	81
CCOC(=O)CNC(=O)CSc1nnc(-c2cccc(OC)c2)n1CC	104
CCCc1nnc(NC(=O)c2cc(OC)cc(OC)c2)s1	81.5
CCOc1ccc2nc(NCCNS(=O)(=O)c3ccccc3)c(C#N)cc2c1	73.4
COCCCNC(=O)c1c(F)c(F)c(F)c(F)c1F	79.3
CCn1cc(NC(=O)Nc2ccc(OC)c(OC)c2)c(C(N)=O)n1	90.8
C[C@H](NC(=O)OC(C)(C)C)c1nnc(SCC(=O)Nc2ccc(Br)cc2)o1	91.1
O=C(Nc1ccc2c(c1)nc1n2CCCCC1)c1cc(S(=O)(=O)N2CCOCC2)ccc1Cl	69
c1ccc2c(NCC3CCCO3)nc(-c3ccncc3)nc2c1 (stereo not drawn)	101
Cc1ccc(S(=O)(=O)NCC(=O)OCC(=O)N2CCc3ccccc32)cc1	75.8
Cn1nnnc1SCC(=O)N1CCN(Cc2ccccc2)CC1	103
O=C(Cc1cccs1)N1CCCC(c2nc(-c3ccc(S(=O)(=O)N4CCCC4)cc3)no2)C1 (stereo not drawn)	72.5
c1ccc(-n2ncc3c(N4CCCC4)ncnc32)cc1	86.5
O=C(Nc1nn(Cc2ccccc2F)cc1Br)c1cccs1	98.6
O=C(NCc1cccnc1)c1cn(-c2ccccc2)nc1-c1cccs1	74.3
O=S(=O)(c1ccccc1)N(CC(O)CN1CCCCC1)c1ccccc1 (stereo not drawn)	93
COc1ccc(N2CCN(CCNC(=O)c3nnc(Cc4c(F)cccc4Cl)o3)CC2)cc1	75

SMILES	viability [%]
CC1(C)CC(=O)C(C2=NC(C)(C)Cc3ccccc32)=C(O)C1	99.5
Cc1cc(C(F)(F)F)c(C#N)c(SCC(=O)NC2CC2)n1	109
CCS(=O)(=O)NCCc1ccc(OC)c(OC)c1	85.1
Cn1c(SCC(=O)Nc2cccc(NC(=O)c3cccs3)c2)nnc1-c1ccncc1	91.4
COc1cc(C(=O)Nc2nccs2)cc(OC)c1OC	98.8
CCc1ccccc1NC(=O)CSc1nnc([C@@H](NC(=O)OC(C)(C)C)C(C)CC)o1 (stereo partly drawn)	89.6
CCOC(=O)c1ccccc1NC(=O)CC1Nc2ccccc2NC1=O (stereo not drawn)	47.2
CCOc1ccccc1N(CC(=O)Nc1ccccc1C(=O)OC)S(C)(=O)=O	114
Cc1cnc(NC(=O)CSc2nnc(-c3ccc(Cl)cc3Cl)n2N)s1	88.8
Cc1nc2nc(CSc3nc4ccccc4s3)cc(=O)n2[nH]1	94.5
O=C(c1cccs1)N(C(=O)c1cccs1)c1ccccn1	75
O=C(c1ccco1)N1CCN(C(=O)C2c3ccccc3Oc3ccccc32)CC1	99.4
Cc1nc(NCCN)c(C#N)c2c1COC(C)(C)C2	85.4
Cc1cc(C)c(NC(=O)CS(=O)CC(=O)Nc2cccnc2)c(C)c1 (stereo not drawn)	79.8
CCCC(C)n1[nH]c(=O)c2c(C)cc(C)nc21 (stereo not drawn)	87
COc1ccc(CSc2nc(N3CCOCC3)c3c(c2C#N)CC(C)(C)OC3)cc1	76.6
CN(C)c1ccc(CNC23CN4CN(CN(C4)C2)C3)cc1	99
Cc1ccc2[nH]c(=O)c(COC(=O)c3ccccn3)cc2c1	100
Cc1ccc(C(C)C)c(OCc2nnc(SCC(=O)Nc3nccs3)n2C)c1	92.6
O=C(Cn1c(=O)sc2ccccc21)Nc1ccc2c(c1)OCCO2	78.4
CC1Cc2ccccc2N1C(=O)CSc1nnc(-c2ccc(S(=O)(=O)N3CCCCC3)cc2)o1 (stereo not drawn)	96
